# Compounds with a hit are over-represented: about 2.5% of the library has one in this group of screens.
# Pol beta inh: inhibitors of human DNA polymerase beta; Pol beta primer extension/strand displacement, fluorescence kinetic; Potency, µM (top dose mostly 114 µM), for inactives: top-dose activity change, negative = inhibition, actives largely listed as inhibitors; 1.3% of 340,000 active; AID 485314; note: % is set by controls: 0 for no effect and ±100 for the full control effect
#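 Preincubation: enzyme (10 nM) with compound, 15 min, RT. Reaction: substrate added to 50 nM final. Reads: 0 and 10 min. Analysis: normalized, Hill fit.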
# POLI inh: DNA polymerase iota (human) inhibition | Q9UNA4 | Pol iota fluorescent replication assay, 10 min | Potency, µM (titrated, usually from 115 µM), for inactives: at the top dose activity, negative = inhibition, actives largely listed as inhibitors | 1% of 390,000 active
# Target sequence (Q9UNA4 whole entry, looked up): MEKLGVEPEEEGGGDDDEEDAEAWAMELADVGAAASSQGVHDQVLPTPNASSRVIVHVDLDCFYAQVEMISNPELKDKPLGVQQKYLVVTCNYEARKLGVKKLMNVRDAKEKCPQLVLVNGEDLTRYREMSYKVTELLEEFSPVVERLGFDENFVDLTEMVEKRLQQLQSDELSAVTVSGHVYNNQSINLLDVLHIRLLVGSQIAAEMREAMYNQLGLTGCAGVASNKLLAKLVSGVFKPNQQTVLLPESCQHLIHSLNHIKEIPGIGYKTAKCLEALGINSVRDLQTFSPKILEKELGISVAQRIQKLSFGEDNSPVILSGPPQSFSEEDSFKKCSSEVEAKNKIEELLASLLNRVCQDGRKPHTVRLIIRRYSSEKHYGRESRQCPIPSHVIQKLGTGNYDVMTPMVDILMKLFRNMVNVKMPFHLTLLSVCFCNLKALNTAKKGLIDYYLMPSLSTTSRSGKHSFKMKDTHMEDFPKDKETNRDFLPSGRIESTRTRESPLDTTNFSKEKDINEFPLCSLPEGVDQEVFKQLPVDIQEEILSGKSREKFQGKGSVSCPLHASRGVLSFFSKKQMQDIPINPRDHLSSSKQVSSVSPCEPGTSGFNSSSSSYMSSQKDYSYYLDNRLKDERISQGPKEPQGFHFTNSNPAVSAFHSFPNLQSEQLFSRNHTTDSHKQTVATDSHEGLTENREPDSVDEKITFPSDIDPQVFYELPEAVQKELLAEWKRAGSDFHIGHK
#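 Fluorescent replication assay read twice, at 0 min and 10 min after adding 50 nM (final) substrate. Enzyme (10 nM) and compounds were first incubated 15 min at room temperature; enzyme-free buffer wells were negative controls.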
# L3MBTL1 block: inhibitors of human L3MBTL1 | AlphaScreen L3MBTL1–H3K9me1 peptide binding | 0.66% of 230,000 active | Potency, µM (titrated, usually from 57.1 µM), for the others: at the highest dose activity, negative = inhibition, hits mostly inhibitors | AID 485360 | Q9Y468; note: % is set by controls: 0 for no effect and ±100 for the full control effect; nearly all actives have a fitted effect of over 60% in size
#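 L3MBTL1 50 nM + b-AHA-H3(1-15)K9me1 75 nM, 30 min RT; compound added, 30 min RT; streptavidin donor/Ni-chelate acceptor beads 10 ug/mL each final, 30 min RT dark; AlphaScreen read.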
# POLK inh: inhibitors of human DNA polymerase kappa; purified Pol kappa, fluorescent DNA synthesis assay, 10 min; Q9UBT6; AID 588579; Potency, µM (doses to about 107 µM), inactives show top-dose activity, negative = inhibition, actives largely listed as inhibitors; 0.53% of 400,000 active; note: % is set by controls: 0 for no effect and ±100 for the full control effect
#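 Activity was followed as the change in fluorescence between reads at 0 and 10 min after starting the reaction with 50 nM substrate. Beforehand, 10 nM polymerase had been preincubated with compound for 15 min at room temperature.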
# Pol eta inh: blocks human DNA polymerase eta activity; recombinant Pol eta, fluorescent DNA replication assay; 1.2% of 390,000 active; Q9Y253; Potency, µM (highest dose often 114 µM), for inactives: at the highest dose activity change, negative = inhibition, most hits filed as inhibitors; note: % is set by controls: 0 for no effect and ±100 for the full control effect
#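 Pol eta at 10 nM preincubated with compounds 15 min at room temperature; reaction started with fluorescent substrate (50 nM final) and read kinetically at 0 and 10 min.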
# APE1 inh: inhibitors of human APE1 endonuclease | 0.35% of 350,000 active | AID 2517 | Potency, µM (series often up to 65.8 µM), for inactives: at the highest dose activity change, negative = inhibition, actives largely listed as inhibitors | recombinant APE1, TAMRA/BHQ-2 abasic DNA cleavage fluorescence | P27695;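 note: plate controls were vehicle for no effect and reference inhibitor for full effect; nearly all actives have a fitted effect of over 55% in size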
#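 Measures dequenching upon AP-site incision of a 5'-TAMRA/3'-BHQ-2 THF-containing duplex, 50 nM; human APE1 0.75 nM after 15 min room-temperature exposure to compound; kinetic three-point read at one-minute spacing.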
# * = called active by the depositor; ? = inconclusive; . = not tested or not shown; [ ] = dose if it differs, or a comment. Calls come from the whole dose curve; as a rule, active = well fitted curve in the direction sought with a large enough effect; inconclusive = small, poorly fitted or top-dose-only effect, or another doubt; inactive = no such curve, though single readings can be large; an effect the other way counts as inactive or inconclusive. Potency is the fitted concentration of half-maximal effect.
SMILES,Pol beta inh,POLI inh,L3MBTL1 block,POLK inh,Pol eta inh,APE1 inh
CN(C)c1ccc(C(CNC(=O)c2c(F)cccc2Cl)N2CCOCC2)cc1 (configuration not stated),14%,17%,.,-9%[60.1 µM],-17%,.
O=c1/c(=C\c2cccnc2)sc2nc3ccccc3n12,-1%,-9%,.,-2%,-11%,0%
COc1ccc(NS(=O)(=O)c2ccc(N)c(C(=O)O)c2)cc1,-1%,1%,-3%,-1%,2%,-1%
CCCCN(CCCC)S(=O)(=O)c1ccc(NC(=O)Cc2cccs2)cc1,?,50µM*,.,?,79µM*,3%
CC(=O)Nc1cccc(-c2cc(C)c3cc4c(cc3n2)OCO4)c1,40µM*,?,.,-20%,8%,-5%
COc1cc(C(=O)Nc2nc(OC)c(-c3ccccc3)c(OC)n2)cc(OC)c1OC,45µM*,?,-19%,7%[60.1 µM],-22%,?
CCCOC(=O)Nc1ccc(S(=O)(=O)Nc2ncccn2)cc1,2%,-11%,.,-5%,5%,-1%
COc1cccc2sc(Nc3nc4ccc(NC(C)=O)cc4s3)nc12,?,16µM*,29%,45µM*,?,?
CCCCCCCC/C=C\CCCCCCCCCCCC(=O)O,.,.,.,11µM*,.,-10%
COc1cccc(NC(=O)CSc2nnc3c(n2)[nH]c2ccc(C)cc23)c1,11%,7%,.,-4%,-9%,10%
Cc1c(C(=O)N2CCN(CC(=O)Nc3ccccc3Cl)CC2)oc2ccc(Br)cc12,.,31%,3%,-5%,-18%,9%
CN(C1CCCCC1)S(=O)(=O)c1cc2c3c(c1)CCN3C(=O)CC2,.,-29%,5%,2%,-19%,6%
NC(=O)c1ccc(Oc2ccc3ccc(=O)oc3c2)c([N+](=O)[O-])c1,?,?,?,?,28µM*,-6%
Cc1ccc(S(=O)(=O)NC(=O)c2ccc(-c3ccc(-c4ccccc4)cc3)o2)c(C)c1,56µM*,.,-10%,.,.,-2%
CC(CCc1ccccc1)NC(=O)Cn1ncc2c3ccccc3n(Cc3ccccc3)c2c1=O (configuration not stated),35%,0%,.,-6%,-4%,.
O=C(N/N=C/c1ccco1)c1cccc(N2CCCC2=O)c1,?,?,-6%,-7%,?,-9%
CC(C)CCNC(=O)C(CC(C)C)NC(=O)C1OC1C(=O)O (configuration not stated),.,.,.,10%[60.1 µM],.,11%
Cc1ccc(NC(=O)C(=Cc2ccc(C(=O)O)cc2)C(=O)Nc2ccc(C)cc2C)c(C)c1,-25%,13µM*,0%,8%,79µM*,6%
CNC(=O)c1ccc2nc(-c3ccco3)c(-c3ccco3)nc2c1,.,8.9µM*,.,8.9µM*,.,.
N#C/C(=C/c1ccc(-c2ccccc2[N+](=O)[O-])o1)C(N)=O,?,54%,-1%,-13%,3%,-1%
COc1cc(C)ccc1OCCOCCOc1cc(C)c(C)cc1Br,-3%,100µM*,36%,-4%,-12%,4%
CC(C)c1ccc(OCC(=O)NC(Cc2c[nH]c3ccccc23)C(=O)O)cc1 (configuration not stated),-4%,13%,.,0%,-9%,14%
COc1cc(C(=O)Nc2nnc(-c3sccc3C)s2)cc(OC)c1OC,0%,-9%,8%,-7%,13µM*,0%
COc1ccc(OC)c(/C=N/NC(=O)c2cc3c(OC)cccc3[nH]2)c1,-10%,19%,.,-16%,-19%,-5%
CS(=O)(=O)N1CCN(/[N+]([O-])=N/Oc2ccc([N+](=O)[O-])cc2[N+](=O)[O-])CC1 (tested in a mixture with another compound),.,?,.,-14%,.,.
SMILES,Pol beta inh,POLI inh,L3MBTL1 block,POLK inh,Pol eta inh,APE1 inh
CC(=C/c1ccccc1)/C=N/n1c(-c2ccncc2)n[nH]c1=S,-8%,13%,-3%[11.4 µM],1%,-5%,4%
CC(=O)Nc1ccc(C2Nc3c(C)cc(C)cc3-c3cc(C)nn32)cc1 (configuration not stated),5%,33%,.,-12%,-25%,.
CCOC(=O)NC1(NC2CCCCC2)Oc2ccccc2O1,25µM*,71µM*,?,79µM*,-1%,?
CCC(=O)Oc1ccc(C/C(=N\O)c2ccc(O)cc2O)o1,?,20µM*,32µM*,28µM*,79µM*,?
Cc1ccc(C(=O)OCC(=O)Nc2ncc(Cl)cc2Cl)cc1NC(=O)c1ccco1,?,50µM*,.,-28%,?,1%
O=C(O)/C=C\C(=O)Nc1ccc(N2CCN(c3ccc(Cl)cc3)CC2)cc1,2%,10%,?,5%,-5%,-7%
Cc1ccc(S(=O)(=O)N/N=C\c2cn(CC(N)=O)c3ccccc23)cc1,23%,22%,.,0%,-15%,5%
O=C(COC(=O)c1ccc([N+](=O)[O-])s1)NCc1ccccc1,13µM*,?,?,-22%,?,?
CC(=O)CSc1nnc2cc(C)c3cc(C)cc(C)c3n12,2%,31%,.,-23%,-10%,.
COc1ccc(/C=N/c2nc3ccccc3n2C)cc1OC,79µM*,19%,-3%,1%,-13%,11%
C(=Nc1cccnc1)c1ccc2ccccc2n1,.,4%,.,1%,.,.
COc1ccc(/C=C2\SC(=O)N(CCCC(=O)Nc3ccc(C(=O)O)cc3)C2=O)cc1OC,1%,-4%,.,-3%,-21%,1%
Cc1csc2nc(COC(=O)c3cccc(NC(=O)c4cccc(Cl)c4)c3)cc(=O)n12,?,-8%,.,-14%[60.1 µM],-12%,.
COc1ccc(Nc2nnc(-c3ccncc3)s2)cc1Cl,?,20%,.,3%,?,?
COc1cccc(/C=C2/C(=O)NN(c3ccc(C)c(C)c3)C2=O)c1,?,?,-4%,-1%,-12%,52%
COC(=O)c1c(C)sc(-c2c(-c3ccc(F)cc3)[nH]c3[nH]c(=O)[nH]c(=O)c23)c1O,56µM*,?,.,?,.,.
CC[C@H](C)[C@H]1CNC(=O)C(=O)N1CC1CCN(CCc2ccccc2)CC1,.,?,.,1%,4%,.
Cc1cc(C(F)(F)F)c2c(n1)sc1c(O)cc(=O)[nH]c12,-10%,3.2µM*,.,71µM*,-14%,?
COCCOC(=O)C1=C(C)NC(=O)NC1c1ccco1 (configuration not stated),?,40µM*,-30%,-31%,79µM*,?
O=C1/C(=C/c2ccccn2)SC(=S)N1c1ccc(O)cc1,5%,-20%,-17%,-4%,-4%,-2%
Cc1cc(C)cc(-n2c(C)cc(/C=N\NC(=O)COc3cccc4cccnc34)c2C)c1,?,9%,-10%,-6%,-8%,-4%

# Assay outcomes as filed in PubChem.
